Reference: PubChem BioAssay AID1159580 (chemical genetic matrix, 2015)
Screen size: about 5,500 compounds; about 2,000 (36%) were called active. Not shown: some 18% with an inconclusive outcome. No stated cut-off is given here; in the data, active means normalized growth mostly below about 0.91 (no sharp cut-off); inconclusive means no clear call, values can overlap the other calls; inactive means mostly above about 0.92. The list shows a part of the results.

Experiment: chemical genetic growth profiling, strain panel (AID 1159580);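 further: tested at 20 µM; growth read once vehicle control cultures reached saturation at 30 °C; 1 = growth at the plate median or of vehicle wells; lower values mean less growth of the strain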
Settings: S. cerevisiae deletion strains, growth OD

Measured: normalized growth

CC(=O)NCCc1ccc(O)c(O)c1
inactive: locus YAL013W, strain DEP1, hits give low values 1.03 | locus YAL040C, strain CLN3, hits give low values 1.01 | locus YDR363W, strain ESC2, hits give low values 1.05 | locus YER002W, strain NOP16, hits give low values 1 | locus YJR075W, strain HOC1, hits give low values 1.02 | locus YNL128W, strain TEP1, hits give low values 0.999 | locus YNL153C, strain GIM3, hits give low values 0.986 | locus YNL175C, strain NOP13, hits give low values 1.01 | locus YNL197C, strain WHI3, hits give low values 1.01 | locus YNL224C, strain SQS1, hits give low values 0.998 | locus YOR083W, strain WHI5 (second series), hits give low values 1.02 | locus YPL241C, strain CIN2, hits give low values 1.01
